# According to PubChem BioAssay AID493208 (National Center for Advancing Translational Sciences (NCATS), 2011):
# In all, about 44,000 compounds went through this assay and about 340 (0.77%) were called active. About 5% were inconclusive and are not listed. The sample holds actives, similar compounds and a random draw of the others, so the mix is not that of the screen. Values without a mark were called inactive. Calls come from the whole dose curve; as a rule, active = well fitted inhibition curve with a large enough effect; inconclusive = small, poorly fitted or top-dose-only effect; inactive = flat fitted curve, though single readings scatter.
# Assay: Acumen qHTS Assay for Inhibitors of the mTORC1 Signaling Pathway in MEF (Tsc2-/-, p53-/-) Cells: Sytravon; note: nearly all actives have a fitted effect of over 50% in size
# Conditions: phospho-rpS6 immunofluorescence/PI, 24 h; series mostly up to 38.3 µM; activity change, negative = inhibition: at the top concentration
# Text: NIH Molecular Libraries Probe Production Centers Network [MLPCN] NIH Chemical Genomics Center [NCGC] MLPCN Grant: NS059428-01 Assay Submitter (PI): Blenis, John; Hoffman, Greg; Harvard University NCGC Assay Overview: The mammalian target of rapamycin (mTOR) is an intracellular serine/threonine kinase Aberrant regulation of mTOR signaling plays a causative role in a number of human diseases, including cancer, benign tumors such as lymphangioleiomyomatosis (LAM) and Tuberous Sclerosis Complex (TSC), and metabolic diseases such as diabetes and obesity. This project aims to identify inhibitors of ribosomal protein S6 (rpS6) phosphorylation. The phosphorylation of rpS6 is a key event downstream of mTOR activation. The assay uses a phospho-specific antibody of phospho-rpS6 to detect inhibitors of mTOR activation. Mutations in the Tsc1 and Tsc2 genes are the underlying genetic lesions responsible for TSC, causing constitutive activation of the mTORC1 pathway and leading to profound effects on cell metabolism. Aberrant metabolism in cancer has recently received significant attention as a target to develop therapeutic agents in the treatment of cancer.1 As Tsc2-/- cells have lost the ability to respond to energy and growth factor deprivation, these cells are unable to properly down regulate cellular biosynthetic processes in response to metabolic stress, and are thus extremely sensitive to glucose deprivation-induced death.2 A central goal of this project is to explore the unique cell survival and metabolic properties of cells with Tsc1 or Tsc2 by screening for compounds that selectively target the Tsc2-/- MEFs by screening both Tsc2-/- and WT MEF cell lines. We hope to better understand these aspects of TSC physiology in order to exploit them for therapeutic benefit.
# NCGC Acumen Assay Protocol Summary: For quantitative high throughput analysis of mTORC1 signaling, we developed a cell-based assay for immuno-fluorescence based detection of rpS6 phosphorylation on the Acumen Explorer that will be used a platform for the primary small molecule screen. Mouse embryonic fibroblasts (MEFs) are cultured in 1536-well plates using DMEM + 10% FBS. Twenty-four hrs after plating, test compounds (solubilized in DMSO) are delivered and incubated with the cells for 24 hrs at 37 degree Celsius. Following the incubation, media with compound is aspirated and the cells are fixed in 4% paraformaldehyde (PFA) containing PBS + 0.2% TX-100. Next, PFA is aspirated, cells are washed two times with PBS plus 0.2% TX-100 and the cells are blocked for 1 hr at room temperature (blocking buffer: LiCOR Blocking Buffer plus 0.2% TX-100). […] Cells are washed two times with PBS plus 0.2% TX-100, and stained with 10 uM propidium iodide (PI) for 20-25 minutes for cell number measurement (1:500 dilution of Hoescht staining is also added for IN Cell imaging). The plates are scanned on the Acumen Explorer laser scanning instrument (TTP Labtech) using the 488nm laser for simultaneous excitation of the Alexa-488 and PI. […] The normalized phospho-S6 staining is calculated as the ratio of the integrated Alexa 488 intensity divided by the integrated PI intensity for the single concentration rapamycin control (7.5 nM) and DMSO columns. […] Inhibition of the pathway is defined based on the normalized phospho-S6 intensity in rapamycin treated cells. Active cells are defined as those with a normalized phospho-S6 staining above this threshold, and each treatment is reported as the % positive cells in the well, where thresholds are defined by selecting wells with the highest and lowest signal and differentiating between the % non-active and % active populations. In addition to the pathway specific phospho-S6 endpoint, the number of PI stained cells from the Acumen is recorded as a measure of cell viability. The primary screen was performed with a MEF cell line in a defined genetic background, Tsc2-/-, p53-/- cell line stably transfected with an empty vector control (Tsc2-/- MEF).
# Potency is the fitted concentration of half-maximal effect.
Compound,"activity change, negative = inhibition [%]",Potency
CCOc1ccc(N2CC(C)Cn3c2nc2c3c(=O)n(Cc3c(F)cccc3Cl)c(=O)n2C)cc1 (stereo not given),-8.65,
Cc1cc(C)c2oc(-c3cccc(NC(=O)c4cccc(F)c4)c3C)nc2c1,0.309,
CCN(C(=O)CSc1nnc(C)n2c1cc1occc12)c1ccccc1,-2.15,
COc1ccccc1NC(=O)c1sc2nc(C)c(C(=O)Nc3ccc(Cl)cc3)c(-c3ccc(Br)cc3)c2c1N,0,
COc1ccc(N(CC(=O)NCCc2ccc(Cl)cc2)S(=O)(=O)c2c(C)nn(C)c2C)cc1,-13.3,
CCc1cccc(C)c1Nc1c(-c2ccc(N(C)C)cc2)nc2ncccn12,,13.1 µM (active)
COc1ccc(CNC(=O)c2cc3cccc(OC)c3oc2=O)cc1,-8.78,
Cc1ccc(S(=O)(=O)c2cn(Cc3ccccc3)c3cc(N4CCCC4)c(F)cc3c2=O)c(C)c1,-7.49,
CCn1c(=O)c2cc(C(=O)NCCc3ccc(Cl)cc3)sc2c2ccccc21,1.55,
CCc1cccc(NC(=O)Cn2nc(CC)n3c(cc4cc(C)ccc43)c2=O)c1,-12.5,
COC(=O)c1cc(NC(=O)c2cnc(SC)nc2-c2ccccc2)cc(C(=O)OC)c1,-1.13,
COc1ccc(C)cc1N(CC(=O)N1CCC(C)CC1)S(=O)(=O)c1ccc(C)cc1,2.44,
O=C(NCCCO)C(=O)Nc1c2c(nn1-c1ccccc1)CSC2,-1.8,
COc1ccc(Cl)cc1NC(=O)CSc1nc(-c2cccs2)cc(C(F)(F)F)n1,12.9,
CCC1CCCCN1C(=O)Cn1c(=O)n(CCCCCC(=O)NCc2ccccc2)c(=O)c2sccc21 (stereo not given),-7.36,
Cc1ccc(Cl)cc1NC(=O)CCC(=O)N1CC(C)Sc2ccccc21 (stereo not given),0,
Cc1ccc2nc(/C(C#N)=C/c3ccc(-c4ccc(C(=O)OC(C)C)cc4)o3)[nH]c2c1,-18.9,
COC(=O)c1ccccc1NC(=O)Cn1c(=O)cc(C)c2c(C)nn(-c3cccc(Cl)c3C)c21,3.23,
O=C(Cc1ccc(Cl)cc1)Nc1ccc2nn(-c3ccc(Cl)cc3)nc2c1,-7.33,
COc1ccc(NC(=O)c2cnc(Nc3ccc(C)c(Cl)c3)c3ccccc23)cc1OC,0.723,
CCc1ccc(NC(=O)c2cc3c(=O)n(Cc4cccnc4)ccc3nc2C)cc1,-1.59,
O=C(CCS(=O)(=O)c1ccccc1)N(Cc1cccnc1)c1nc2c(F)cccc2s1,,3.69 µM (active)
CCN(CC)c1ccc(NS(=O)(=O)c2cc(-c3cc(C)no3)ccc2C)c(C)c1,-10.9,
CN(C)CCCn1c(-c2ccc(Cl)cc2)csc1=Nc1ccccc1,-15.6,

Compound,"activity change, negative = inhibition [%]",Potency
CCCN1C(=O)C(O)(CC(=O)c2ccc(CC)cc2)c2cc(Br)ccc21 (stereo not given),,4.65 µM (active)
CCOc1ccc(CNC(=O)c2ccc(CS(=O)c3ccccc3)o2)cc1 (stereo not given),3.66,
Cc1ccc(Cn2c(CNC(=O)Cc3cccc(C)c3)nc3cccnc32)cc1,1.57,
CCOC(=O)c1c(C)[nH]c(CCC(=O)Nc2ccc(OC)c(OC)c2)c1C,0.489,
Cc1ccc(S(=O)(=O)N(CC(=O)Nc2ccc(Cl)cc2Cl)c2ccccc2C)cc1,13,
O=C(CCOc1ccccc1)N(Cc1cccnc1)c1nc2ccc(Cl)cc2s1,-0.351,
CCCCS(=O)(=O)c1oc(-c2cccs2)nc1S(=O)(=O)c1ccccc1,,0.414 µM (active)
Cc1cc(NC(=O)CC(C)C)cc(-c2nc3ncccc3o2)c1O,1.54,
Cn1nnnc1SCCNCc1ccc(Cl)c(Cl)c1,-5.71,
O=C1CSC2(C(=O)N(Cc3ccccc3)c3ccccc32)N1c1cccc(F)c1 (stereo not given),0,
CCOc1ccc(-n2nc3ccc(NC(=O)c4ccc(OC)c(Cl)c4)cc3n2)cc1,2.46,
CCn1cc(C(=O)NCc2ccccc2)c(=O)c2cc(S(=O)(=O)N3CCCCC3)ccc21,-7.26,
CCC(=O)NCc1cc(-c2nn(C)c(=O)c3ccccc23)ccc1OC,0.553,
CCCn1ccc2c(OCC(=O)NCc3ccc(F)cc3)cccc2c1=O,-1.85,
O=C(Nc1ccccc1Cl)N1CCC(CN2CCCCC2)CC1,-6.23,
Cc1ccc(CSc2oc(-c3cccs3)nc2S(=O)(=O)c2ccc(C)cc2)cc1,0,
CCOC(=O)c1ccc(NC(=O)c2nc(SCc3ccc(F)cc3)ncc2Cl)cc1,-6.5,
O=C(NCc1ccc2c(c1)CCN2C(=O)c1ccccc1)c1ccccc1,1.91,
O=C(Nc1ccc2c(c1)OCO2)c1cc(-c2cccc(Cl)c2)on1,-11.2,
O=c1cc(-c2ccccc2)n2c(SCc3ccccc3)nnc2[nH]1,0.0486,
CCOc1ccc(CCNC(=O)Cn2nc(CC)n3c(cc4sc(CC)cc43)c2=O)cc1OCC,-8.12,
COc1cccc(CNCc2c(C(=O)O)n(Cc3ccc(C)cc3)c3cc(C)ccc23)c1OC,-0.504,
O=C(NCc1ccccc1)c1cc(-c2cccc(Cl)c2)on1,-24.7,
Cc1nn2c(=O)cc(COC(=O)c3ccccc3NC(=O)COc3ccccc3C)nc2s1,10.8,

Compound,"activity change, negative = inhibition [%]",Potency
COc1ccc(-n2c(SCC(N)=O)nc3c(oc4ccccc43)c2=O)cc1,-0.0565,
CCNS(=O)(=O)c1cc(-c2nnc(Nc3cccc(C(F)(F)F)c3)c3ccccc23)ccc1C,,18.5 µM (active)
CCCCSc1ncnc2c1sc1nc(N3CCOCC3)c3c(c12)CCCC3,6.37,
COc1ccc(NC(=O)c2ccc3oc(=O)c(S(=O)(=O)c4ccc(F)cc4)cc3c2)c(OC)c1,-1.06,
COc1ccccc1NC(=O)c1cc(S(=O)(=O)NCCc2ccccc2)ccc1F,-4.31,
CCOc1ccc(CCNC(=O)c2ccc3c(c2)sc2nc(-c4ccc(F)cc4)cn23)cc1OCC,-3.54,
CC1=C(C(=O)OCC(C)C)C(c2ccc(OCc3ccccc3)cc2)N2C(=O)CCSC2=N1 (stereo not given),-27.7,
COc1cc(C(=O)Nc2ccc(-n3c(C)nc4ccccc4c3=O)cc2)cc(OC)c1OC,2.16,
COc1cccc(CNC(=O)CSc2c3c(nc4cc(Cl)ccc24)CCCC3)c1,3.18,
Cc1nn(CC(=O)N2CCN(c3cccc(C(F)(F)F)c3)CC2)c(=O)c2cc3sccc3n12,1.19,
Cc1nc2ccccn2c(=O)c1NC(=O)c1c(F)cccc1F,-4.9,
Cc1ccc(C)c(NC(=O)Cn2ccn(-c3ccc(F)cc3)c(=O)c2=O)c1,-4.42,
Cc1ccc(-n2c(=O)c3cccnc3n2CC(=O)Nc2ccccc2C(F)(F)F)cc1C,3.08,
COc1cc(NC(=O)Cn2nc(-c3ccc(C)c(C)c3)ccc2=O)cc(OC)c1,-5.32,
Cc1cccc(CCNC(=O)c2ccc3c(c2)nc2n3CCC(C)C2)c1 (stereo not given),4.15,
O=C(CCSCc1ccccc1F)N1CCN(c2ccc(Cl)cc2)CC1,6.13,
Cc1ccc2c(=O)c(C(=O)c3cccc(Cl)c3)cn(CC(=O)NCc3ccccc3)c2n1,-0.846,
COc1ccc(Cc2nc3ccc(C(=O)NCc4ccc(OC)cc4OC)cc3o2)cc1,-0.814,
CCc1ccc(C2CC(=O)c3c([nH]c(C(=O)OCc4ccc(C)cc4)c3C)C2)cc1 (stereo not given),-16.6,
CCOc1ccc(C2CC(=O)c3c([nH]c(C(=O)OCc4ccccc4)c3C)C2)cc1 (stereo not given),,4.14 µM (active)
Cc1nc2c(c(C)nn2-c2ccccc2)c(C)c1CCC(=O)NCCc1ccc(Cl)cc1,3.24,
COc1ccc(N2CCN(c3cc(C)nc4nncn34)CC2)cc1,-1.3,
COc1ccc(Br)cc1CNC(=O)c1cc(=O)[nH]c2ccc(S(=O)(=O)N3CCCC3)cc12,5.76,
Cc1ccc(C(=O)N2CCc3cc(CNC(=O)c4ccc(Br)cc4)ccc32)cc1,-0.771,

Compound,"activity change, negative = inhibition [%]",Potency
Cc1ccc(Cn2c(C)c3cnn(CC(=O)NCc4ccccc4)c(=O)c3c2C)cc1,-12.7,
Cc1nc2ccn(Cc3cccs3)c(=O)c2cc1C(=O)NCc1ccc(Cl)cc1,-5.14,
CCOc1ccccc1NC(=O)CSc1ncc(S(=O)(=O)c2ccc(C(C)(C)C)cc2)c(=O)[nH]1,1.68,
CCN(CCCNC(=O)c1cc2c(=O)n(CC)c3ccccc3c2s1)Cc1ccccc1,,18.5 µM (active)
COc1ccccc1Nc1c2c(nc3ccc(NC(=O)/C=C/c4cc(OC)c(OC)c(OC)c4)cc13)CCCC2,,3.29 µM (active)
COc1cccc(C(=O)Nc2ccc3nc4n(c(=O)c3c2)CCCCC4)c1,-1.75,
COCCNC(=O)CSc1nc(-c2ccccc2)[nH]c1-c1ccc(C)cc1,-5.91,
CN(C)CCN(Cc1ccccc1)S(=O)(=O)c1csc(C(N)=O)c1,3.82,
COc1ccccc1-c1noc(CSc2nnc(-c3ccccc3)n2-c2ccc(C)c(C)c2)n1,-10.2,
COc1ccc(NC(=O)c2ccc3nc(C(C)C)oc3c2)cc1OC,-14.4,
CCOc1ccc(NC(=O)c2ncoc2-c2ccco2)cc1,0,
COc1cc(NC(=O)c2nc3ccccc3nc2C)cc(OC)c1OC,-17.4,
CCOc1cc(-c2nnc(SCC(=O)NC3CCCC3)nc2-c2ccc(OC)c(OCC)c2)ccc1OC,0.0507,
COc1ccc(OCCn2cc(C(=O)C3CCCCC3)c3ccccc32)cc1,0.18,
Oc1c(C(c2ccc(F)cc2)N2CCN(Cc3ccccc3)CC2)sc2nc(-c3ccco3)nn12 (stereo not given),0.278,
COc1ccc(-c2nc(S(=O)(=O)c3ccccc3)c(N3CCCCC3)o2)cc1,-13.1,
N#Cc1ccccc1Cn1cnc2nc3c(cc2c1=O)CCCC3,-10.6,
CCOC(=O)c1c(C)[nH]c(CCC(=O)NCCCN2CCN(c3cccc(Cl)c3)CC2)c1C,0.601,
CCCCOc1ccc(Cn2c(=O)oc3ccc(C)cc32)cc1OC,-1.14,
Cc1ccc(Cn2c(=O)n(-c3ccc(C)cc3)c(=O)c3c2c2cc(C)ccc2n3C)cc1,-1.48,
CCCCC(CC)CNC(=O)C1CCN(S(=O)(=O)c2cccc3nsnc23)CC1 (stereo not given),2.77,
CC1=C(c2ccc(Cl)cc2)S(=O)(=O)N=C1N1CCN(c2cc(C)ccc2C)CC1,1.43,
CCSc1ncc(Cl)c(C(=O)Nc2cc(C)ccc2C)n1,5.83,
